Screening results: PubChem BioAssay, several laboratories
CYP2C19 inhib: inhibitors of human CYP2C19; CYP2C19 Supersomes, luciferin-H EGE luminescence, 30 min; 96,000 compounds, 21% hits; inhibition, % at 5 µM; P33261;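 active means CYP2C19 inhibition above a set limit at 5 µM in the primary screen, cut at about 50% in these data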;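 further: plate controls were negative control wells for no effect and 2.5 mM tranylcypromine positive control for full effect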
CYP2C19 activ: increases human CYP2C19 enzyme activity; P33261; recombinant CYP2C19, luciferin-H EGE luminescence; hits give high values; 0 = fully inhibited enzyme, 1 = untreated enzyme; activation factor at 5 µM; 96,000 tested, under 10 active; AID 1025;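 active means activation factor of at least 2 at 5 µM in the primary screen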;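 further: 0 = wells with 2.5 mM tranylcypromine and 1 = vehicle-only wells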
CYP2C9 act: CYP2C9 (human) activation; P11712; 96,000 compounds, 1.4% hits; recombinant CYP2C9, luciferin-H conversion, luminescence; hits give high values; factor 1 = untreated enzyme, 0 = blocked; activation factor at 5 µM; AID 1024;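 active means activation factor of 2 or more for CYP2C9 at a 5 µM dose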;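 further: 0 = sulfaphenazole-blocked wells and 1 = vehicle-only wells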
Target sequence (P11712 whole entry, looked up): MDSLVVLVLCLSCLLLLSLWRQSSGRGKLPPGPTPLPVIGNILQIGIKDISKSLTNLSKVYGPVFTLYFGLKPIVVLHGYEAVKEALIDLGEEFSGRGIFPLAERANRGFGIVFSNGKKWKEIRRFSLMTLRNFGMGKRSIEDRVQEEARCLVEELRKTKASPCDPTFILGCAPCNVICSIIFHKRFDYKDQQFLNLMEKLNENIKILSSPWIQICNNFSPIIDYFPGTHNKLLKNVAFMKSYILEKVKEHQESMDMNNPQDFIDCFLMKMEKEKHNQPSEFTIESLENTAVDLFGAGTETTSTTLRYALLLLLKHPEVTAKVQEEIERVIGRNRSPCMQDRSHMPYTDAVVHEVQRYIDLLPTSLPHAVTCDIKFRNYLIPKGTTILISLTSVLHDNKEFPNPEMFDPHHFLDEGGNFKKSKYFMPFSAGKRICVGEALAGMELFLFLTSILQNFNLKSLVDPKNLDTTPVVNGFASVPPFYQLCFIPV
MRP1 act: activators of MRP-1. H69AR cells + doxorubicin, viability rescue, CellTiter-Glo. viability increase, % at 10 µM. 140,000 compounds, 0.61% hits;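 active means viability gain under doxorubicin at or above a set limit, the compound median plus 3 SD, cut at about 4.7% in these data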;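 further: MRP-1 overexpressing cells given doxorubicin 25 µM after compound pretreatment; 18-22 h compound pretreatment then 72 h with doxorubicin before readout; 0% = doxorubicin-only wells and 100% = vehicle-treated cells without doxorubicin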
CYP2C9 inhib: blocks human cytochrome P450 2C9. CYP2C9 Supersomes, luciferin-H conversion, luminescence. 96,000 compounds, 20% hits. AID 777. inhibition, % at 5 µM;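 active means blocking of liver enzyme CYP2C9 beyond about 50% at 5 µM, limit read from the data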
MRP resist rev: compounds reversing MRP-mediated drug resistance; H69AR cells + 2 uM doxorubicin, CellTiter-Glo, 72 h; differential viability (reversal), % at 10 µM; 85,000 compounds, 0.04% hits; AID 602;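 active means viability drop by adding the cancer drug above about 55%, with treated viability meeting a 40% cutoff, limit read from the data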;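 further: viability without doxorubicin minus viability with 2 µM doxorubicin for each compound; larger differential means the compound sensitizes cells more to doxorubicin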
Numbers without * were called inactive; . = not tested or not shown. This is a sample that favours compounds with a hit; in the whole collection about 21% have one here.

SMILES | CYP2C19 inhib | CYP2C19 activ | CYP2C9 act | MRP1 act | CYP2C9 inhib | MRP resist rev
CCOC(=O)C1CCN(Cc2cnc(Oc3ccc(N)cc3)s2)CC1 | 45 | 0.6 | 0.4 | -1 | 62* | .
O=S(=O)(c1ccc(NC(=S)NCc2ccco2)cc1)N1CCCC1 | . | . | . | -3 | . | .
O=C(CCNS(=O)(=O)c1ccc(Br)s1)N1CCCCC1 | 68* | 0.3 | 1.7 | 0 | -66 | -8
O=C(CNc1ccccc1)N/N=C/c1cn(-c2ccccc2)nc1-c1ccccc1 | . | . | . | 0 | . | .
Cn1c(=O)c2c(SCc3cccnc3)nc(CC(C)(C)C)nc2n(C)c1=O | 90* | 0.1 | 0 | -5 | 98* | 18
O=C(CCS(=O)(=O)c1ccc(Br)cc1)Nc1ccc2c(c1)OCO2 | . | . | . | -3 | . | -6
COc1ccc(N/N=C(\C=N\O)C(=O)c2ccc(OC)cc2)cc1 | 75* | 0.3 | 0.1 | -3 | 88* | -37
O=C(Nc1ncn[nH]1)c1ccc(Cl)c(S(=O)(=O)Nc2ccc(Cl)cc2)c1 | . | . | . | 4.8* | . | .
Cc1onc(-c2ccccc2Cl)c1C(=O)Nc1cccc(-c2cn3cccnc3n2)c1 | 62* | 0.4 | 0.2 | 0 | 85* | -20
COc1ccc(S(=O)(=O)NC2CCCCC2)cc1C | 60* | 0.4 | 3* | -2 | -202 | -4
O=C(Nc1ccc(Cl)cc1)Nc1ccccc1C(=O)NCc1ccco1 | 6 | 0.9 | 0.5 | 0 | 53* | -2
CN1C(=O)C2(Nc3ccccc3-c3nc4ccccc4n32)c2ccccc21 (stereo not drawn) | 71* | 0.3 | 0.4 | 0 | 64* | -13
CCCCOC(=O)c1ccc(NS(=O)(=O)c2cc(-c3nnnn3CC)ccc2OC)cc1 | 12 | 0.9 | 0.3 | -2 | 71* | 22
COCC(=O)NC1CC2CCCC(C1)N2Cc1ccccc1 (stereo not drawn) | -9 | 1.1 | 1 | 0 | -2 | 5
CCOC(=O)Cc1csc(NC(=O)COc2ccccc2)n1 | 28 | 0.7 | 0.5 | 2 | 55* | -4
O=C1C2C(c3ccccc3)C=CC(c3ccccc3)C2C(=O)N1CCO (stereo not drawn) | 99* | 0 | 0.3 | . | 74* | -4
COc1ccc(C(=O)NCCSc2ccc(C)cc2)cc1 | . | . | . | 0 | . | .
Oc1cccc2ccc[n+](CC(O)Cn3c4ccccc4c4ccccc43)c12 (stereo not drawn) | . | . | . | -2 | . | .
CCCCn1nnnc1SCC(=O)c1cc(Cl)ccc1OC | 74* | 0.3 | 2* | -2 | -104 | -11
CC(C)C1NC(=S)N(Cc2ccccc2)C1=O (stereo not drawn) | 58* | 0.4 | 0.9 | 0 | 14 | .
CCNc1nc(NC(C)C)nc(N(C#N)CCOc2ccc(Cl)cc2Cl)n1 | 77* | 0.2 | 0.9 | -2 | 12 | -10
CCOC(=O)c1ncn2c1C(=O)OC2(C)C | 12 | 0.9 | 0.9 | 1 | 9 | .
CCOC(=O)c1c(NC(=O)CN(CC)CC)sc2c1CCN(C(=O)OCC)C2 | 25 | 0.8 | 0.5 | -2 | 49 | .
CC(=O)NN1C(=O)/C(=C\c2ccccc2)SC1=S | 42 | 0.6 | 0.9 | 4 | 14 | .
O=C(Cc1coc(-c2ccc(F)cc2)n1)Nc1ccccc1 | 86* | 0.1 | 0.4 | -2 | 61* | .
SMILES | CYP2C19 inhib | CYP2C19 activ | CYP2C9 act | MRP1 act | CYP2C9 inhib | MRP resist rev
COc1cc(NC(=S)NCc2ccc(S(N)(=O)=O)cc2)c(OC)cc1Cl | . | . | . | -4 | . | .
CCOC(=O)c1cnc2sc3c(n2c1=O)CCCC3 | 8 | 0.9 | 1.2 | -2 | -24 | -6
Cc1cc(C(F)(F)F)nn1CC(=O)NNC(=S)Nc1ccc(F)cc1 | 31 | 0.7 | 0.7 | -1 | 32 | .
Cc1c(C(=O)NN)nc2ccccn12 | . | . | . | 1 | . | .
c1ccc(SCc2nc3ccccc3[nH]2)cc1 | 90* | 0.1 | 0.8 | -2 | 16 | .
O=c1c2ccsc2ncn1Cc1ccc(Cl)cc1 | 61* | 0.4 | 0.5 | -2 | 54* | .
C#CC1(O)CC(C)N(C)C(C)C1 (stereo not drawn) | -7 | 1.1 | 1 | 0 | -5 | -7
COc1ccc2[nH]c(=O)c(CN(C(C)=O)c3cccc(C)c3)cc2c1 | 24 | 0.8 | 0.6 | -1 | 40 | .
CS(=O)(=O)c1ccc2nc(NC(NC(=O)c3ccco3)(C(F)(F)F)C(F)(F)F)sc2c1 | 50* | 0.5 | 0 | -3 | 99* | 4
COc1ccc(C(=O)NCCn2ccc3ccccc32)c(OC)c1 | 100* | 0 | 1 | -3 | 5 | 11
Cc1ccc(NS(C)(=O)=O)c(C(=O)c2ccccc2)c1 | 70* | 0.3 | 0.7 | -3 | 29 | 10
O=C1Nc2c(c(=O)[nH]c(=O)n2-c2ccccc2F)C(C(F)(F)F)(C(F)(F)F)N1 | . | . | . | -2 | . | 7
Cc1oc2c(cc(NS(=O)(=O)c3cccs3)c3ccccc32)c1C(=O)OC(C)C | . | . | . | -5 | . | -3
CCc1n[nH]c2c1/C(=N\O)CC(c1ccccc1)C2 (stereo not drawn) | 96* | 0 | 0 | 0 | 98* | -17
Cc1ccc(S(=O)(=O)NC(=O)Nc2ccc(F)cc2)cc1 | . | . | . | -2 | . | -12
CCN(CC)c1nc(C)c(C(C)=O)cc1C#N | 54* | 0.5 | 0.8 | -2 | 17 | 9
O=C(CSc1nnc([C@@H]2CCCN2)o1)c1ccc(Cl)cc1 | 98* | 0 | 0.7 | -2 | 30 | 13
COc1cc(C2NC(=O)NC(C)=C2C(=O)OC2CCCC(C)C2)ccc1O (stereo not drawn) | 9 | 0.9 | 0.8 | -1 | 16 | 5
O=C(O)c1ccc(COc2ccccc2Cl)cc1 | 25 | 0.8 | 0.8 | 1 | 19 | 18
CO/N=C/NC(=O)c1ccc([N+](=O)[O-])c(CS(=O)(=O)c2ccc(Cl)cc2)c1 | 2 | 1 | 0.8 | -3 | 15 | .
CC1=NN(C(=O)Cc2ccccc2)C(O)(c2cccnc2)C1 (stereo not drawn) | 4 | 1 | 1.1 | 0 | -10 | .
Cc1ccc(C2Nc3cccc4cccc(c34)N2)s1 | . | . | . | 0 | . | .
CCCNC(=O)N1CCN(S(=O)(=O)c2ccc(C)cc2)CC1 | 9 | 0.9 | 1.1 | -1 | -6 | -2
